For experiment [1], the target named is Aryl hydrocarbon receptor (Homo sapiens) (UniProt P35869). The experiment in a line: qHTS assay to identify small molecule that activate the aryl hydrocarbon receptor (AhR) signaling pathway (AID 743085). Also: nearly all actives have a fitted effect of over 15% in size. Also: potency is read from the fitted curve at half-maximal effect.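 As to activation: HG2L7.5c1 human HepG2 liver cells with stably integrated DRE-driven firefly reporter; series mostly up to about 70 µM.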 The method, boiled down: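 A multiplexed format paired cell viability (CellTiter-Fluor fluorescence) with AhR-dependent luciferase output (ONE-Glo luminescence) in the same wells of HepG2 DRE-luc cells after 24 h compound exposure at 37C.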

Experiment [2] is described as follows: qHTS assay to identify small molecule that activate the aryl hydrocarbon receptor (AhR) signaling pathway - cell viability counter screen (AID 743086).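 Also: HepG2 liver cells carrying the AhR DRE luciferase reporter; series mostly up to about 70 µM; nearly all actives have a fitted effect of over 45% in size.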 The method, boiled down: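 HepG2-AhR-luc (HG2L7.5c1) cells, 4000/well, were preincubated 5 h at 37C, exposed to compound in qHTS format for 24 hr at 37C, then given CellTiter-Fluor for 30 min; viability was read as fluorescence in the reporter wells.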

Experiment [3] deals with Peroxisome proliferator-activated receptor gamma (Homo sapiens) (UniProt P37231). The experiment in a line: qHTS assay to identify small molecule antagonists of the peroxisome proliferator-activated receptor gamma (PPARg) signaling pathway (AID 743191; calls by dose curve; also: nearly all actives have a fitted effect of over 30% in size; also: potency is read from the fitted curve at half-maximal effect). The method, boiled down:
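GeneBLAzer PPARg UAS-bla HEK293H cells carrying a UAS-driven beta-lactamase reporter were plated at 3000 cells/well, preincubated 5 h at 37C, then given compound for 17 h at 37C; LiveBLAzer B/G FRET substrate was read after 1 h at room temperature.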
On the technique in general: In qHTS, concentration-response curves come from the screen itself.

The nature of experiment [4]: qHTS assay to identify small molecule antagonists of the peroxisome proliferator-activated receptor gamma (PPARg) signaling pathway - cell viability counter screen (AID 743194). Also: nearly all actives have a fitted effect of over 55% in size. Put shortly: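 PPARg-UAS-bla HEK293H cells were plated, rested 5 h at 37 C, then treated with compounds plus rosiglitazone (50 nM final) for 17 h at 37 C; viability was then read by CellTiter-Glo luminescence after 30 min at room temperature.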

The nature of experiment [5]: qHTS assay for small molecule agonists of the antioxidant response element (ARE) signaling pathway (AID 743202; active = well fitted activation curve with a large enough effect in the signal ratio in the repeat runs, not every such curve was filed as active; the % refers to the signal ratio; also: potency is read from the fitted curve at half-maximal effect). The method, boiled down: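 Compounds delivered in DMSO to ARE-bla HepG2 cells (2,000 cells/well, pre-incubated 5 h) and left 16 h at 37 C. LiveBLAzer B/G FRET substrate then added for 2 h at RT before fluorescence reading.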
Experiment [6] can be described thus: qHTS assay for small molecule agonists of the antioxidant response element (ARE) signaling pathway - cell viability counter screen (AID 743203; calls by dose curve; also: nearly all actives have a fitted effect of over 55% in size). Put shortly: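 Cells (ARE-bla HepG2, 2,000/well) receive DMSO-dissolved compounds after a 5 hrs rest. Plates incubate 16 hrs at 37C/5% CO2. CellTiter-Glo luminescence is then recorded after 30 min at room temperature.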

Experiment [7] is described as follows: qHTS assay for small molecule activators of the heat shock response signaling pathway - cell viability counter screen (AID 743209). Also: nearly all actives have a fitted effect of over 50% in size. The method, boiled down:
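Quantitative HTS format, Tox21 10K library. HeLa cells carrying an HSE-driven beta-lactamase reporter were treated 5 h at 37 C, then assessed for viability by CellTiter-Glo luminescence.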

Experiment [8] in a line: qHTS assay for small molecule activators of the heat shock response signaling pathway (AID 743210; active = well fitted activation curve with a large enough effect in the signal ratio in the repeat runs, with a control signal flat, not every such curve was filed as active; the % refers to the signal ratio; also: potency is read from the fitted curve at half-maximal effect;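 as to activation: HeLa cells with beta-lactamase reporter driven by heat shock elements; series mostly up to about 63 µM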). Put shortly:
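Reporter gene assay: HeLa cells stably bearing an HSE-bla construct, compound treatment 5 h at 37 C, LiveBLAzer substrate 2.5 h at RT, fluorescence intensity.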

A short description of experiment [9]: qHTS assay to identify small molecule agonists of the peroxisome proliferator-activated receptor delta (PPARd) signaling pathway - cell viability counter screen (AID 743211). Also: nearly all actives have a fitted effect of over 55% in size. Also: potency is read from the fitted curve at half-maximal effect. Put shortly: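 Tox21 library compounds, delivered in DMSO, were incubated 17 h with PPARd-bla HEK293H cells; cytotoxicity was taken from CellTiter-Glo luminescence read 30 min after reagent addition.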

A short description of experiment [10]: qHTS assay to identify small molecule agonists of the farnesoid-X-receptor (FXR) signaling pathway - cell viability counter screen (AID 743218). Also: nearly all actives have a fitted effect of over 45% in size. Also: potency is read from the fitted curve at half-maximal effect. Put shortly: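 In GeneBLAzer FXR-UAS-bla HEK 293T cells, compounds act for 16 h at 37 C. Cell viability is then scored in the reporter wells by CellTiter-Glo, 30 min at RT, luminescence.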
A short description of experiment [11]: qHTS assay to identify small molecule antagonists of the farnesoid-X-receptor (FXR) signaling pathway - cell viability counter screen (AID 743221; active = well fitted cell-killing curve with a large enough effect in the repeat runs, not every such curve was filed as active; also: nearly all actives have a fitted effect of over 50% in size). The method, boiled down: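 Cytotoxicity is taken from ATP luminescence (CellTiter-Glo, 30 min, room temperature) in FXR-bla HEK 293T cells previously incubated 16 h at 37 C with compound and chenodeoxycholic acid at 50 uM final.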

Experiment [12] deals with Vitamin D3 receptor (Homo sapiens) (UniProt P11473). In words: qHTS assay to identify small molecule agonists of the vitamin D receptor (VDR) signaling pathway (AID 743222; calls by dose curve). Put shortly: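 Agonist activity measured in VDR-bla reporter cells. Exposure 16 h, 37C, 5% CO2; detection by B/G FRET substrate, 2 h RT.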
A short description of experiment [13]: qHTS assay to identify small molecule agonists of the vitamin D receptor (VDR) signaling pathway - cell viability counter screen (AID 743224). Also: series mostly up to about 63 µM; nearly all actives have a fitted effect of over 50% in size. The method, boiled down:
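VDR-bla cell line, quantitative HTS format; 16 h compound incubation (37C, 5% CO2); ATP-based CellTiter-Glo luminescence measured in the reporter assay wells.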

The target in experiment [14] is Peroxisome proliferator-activated receptor delta (Homo sapiens) (UniProt Q03181). The experiment in a line: qHTS assay to identify small molecule agonists of the peroxisome proliferator-activated receptor delta (PPARd) signaling pathway (AID 743212; calls by dose curve). Put shortly: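 A PPARd-bla HEK293H line with beta-lactamase under an Upstream Activator Sequence is treated with compounds at 37 C. Substrate loading for 2 h at room temperature precedes the fluorescence measurement.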

Experiment [15] can be described thus: qHTS assay to identify small molecule antagonists of the peroxisome proliferator-activated receptor delta (PPARd) signaling pathway - cell viability counter screen (AID 743213). Also: nearly all actives have a fitted effect of over 50% in size. Also: potency is read from the fitted curve at half-maximal effect. Put shortly: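 HEK293H PPARd UAS-bla cells, 5 h pre-incubation, compound + L165041 300 nM final, 17 h 37 C; B/G FRET substrate 2 h RT; then CellTiter-Glo 30 min RT, luminescence.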

For experiment [16], the target named is Vitamin D3 receptor (Homo sapiens) (UniProt P11473). In words: qHTS assay to identify small molecule antagonists of the vitamin D receptor (VDR) signaling pathway (AID 743223; active = well fitted inhibition curve with a large enough effect in the signal ratio in the repeat runs, not every such curve was filed as active; the % refers to the signal ratio). The method, boiled down:
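Quantitative HTS in VDR-bla reporter cells stimulated with 1alpha,25-dihydroxyvitamin D3, 3 nM final. Compound exposure 16 h, 37C, 5% CO2. Read-out: beta-lactamase FRET substrate fluorescence, 2 h RT.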

Experiment [17] concerns the target Peroxisome proliferator-activated receptor gamma (Homo sapiens) (UniProt P37231). In words: qHTS assay to identify small molecule agonists of the peroxisome proliferator-activated receptor gamma (PPARg) signaling pathway (AID 743094; active = well fitted activation curve with a large enough effect in the signal ratio in the repeat runs, not every such curve was filed as active; the % refers to the signal ratio). The method, boiled down: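 Stably transfected HEK293H cells (GeneBLAzer PPARg UAS-bla) were incubated with test substances for 17 h at 37C after a 5 h pre-incubation; beta-lactamase activity was then detected by FRET substrate fluorescence.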

Experiment [18] concerns the target Peroxisome proliferator-activated receptor delta (Homo sapiens) (UniProt Q03181). In words: qHTS assay to identify small molecule antagonists of the peroxisome proliferator-activated receptor delta (PPARd) signaling pathway (AID 743215; active = well fitted inhibition curve with a large enough effect in the signal ratio in the repeat runs, not every such curve was filed as active; the % refers to the signal ratio;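 also: cells stimulated with agonist L165041 at 300 nM final during compound exposure; series mostly up to about 62 µM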). Put shortly: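 Antagonist-mode beta-lactamase reporter screen: HEK293H cells with UAS-bla under PPARd control, stimulated by 300 nM L165041 (final) alongside test compound for 17 h at 37 C, then FRET fluorescence after 2 h substrate incubation.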

For experiment [19], the target named is Bile acid receptor (Homo sapiens) (UniProt Q96RI1). In words: qHTS assay to identify small molecule agonists of the farnesoid-X-receptor (FXR) signaling pathway (AID 743220; active = well fitted activation curve with a large enough effect in the signal ratio in the repeat runs, not every such curve was filed as active; the % refers to the signal ratio). Put shortly:
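Beta-lactamase reporter under UAS control in GeneBLAzer FXR HEK 293T cells (5000/well) measured with LiveBLAzer FRET substrate after 2 h at room temperature. Compound exposure lasted 16 h at 37C.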

Experiment [20] shares this target. In words: qHTS assay to identify small molecule antagonists of the farnesoid-X-receptor (FXR) signaling pathway (AID 743217; active = well fitted inhibition curve with a large enough effect in the signal ratio in the repeat runs, not every such curve was filed as active; the % refers to the signal ratio). Put shortly:
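Beta-lactamase reporter under UAS control in HEK 293T cells; compound exposure 16 h at 37 °C in the presence of chenodeoxycholic acid (50 uM final); signal from B/G FRET substrate after 2 h at room temperature.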

Drawing on PubChem BioAssay (Tox21), this text covers Potency for twelve compounds.

Results filed as inconclusive are left out. Calls of active or inactive are those of the source. Unless noted, calls follow the shape of the dose curve; as a rule, active = well fitted curve in the direction sought with a large enough effect in the repeat runs; inconclusive = weak or mixed curves; inactive = no such curve, though single readings can be large; an effect the other way counts as inactive or inconclusive.

Chain of Peroxisome proliferator-activated receptor gamma (Homo sapiens) (P37231 whole entry, looked up): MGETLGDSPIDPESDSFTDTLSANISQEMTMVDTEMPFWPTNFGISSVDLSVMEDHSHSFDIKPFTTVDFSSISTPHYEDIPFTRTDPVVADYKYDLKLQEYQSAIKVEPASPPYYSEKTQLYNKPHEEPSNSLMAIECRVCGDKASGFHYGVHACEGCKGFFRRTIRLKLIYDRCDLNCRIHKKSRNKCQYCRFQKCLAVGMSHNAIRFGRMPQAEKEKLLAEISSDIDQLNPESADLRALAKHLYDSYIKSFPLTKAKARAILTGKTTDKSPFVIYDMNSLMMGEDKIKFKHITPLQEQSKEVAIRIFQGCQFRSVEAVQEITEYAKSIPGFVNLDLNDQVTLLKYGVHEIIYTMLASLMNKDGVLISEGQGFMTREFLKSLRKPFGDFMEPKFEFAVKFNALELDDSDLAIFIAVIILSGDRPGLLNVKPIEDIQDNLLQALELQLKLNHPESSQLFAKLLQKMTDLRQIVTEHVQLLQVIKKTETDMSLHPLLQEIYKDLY
Chain of Vitamin D3 receptor (Homo sapiens) (P11473 whole entry, looked up): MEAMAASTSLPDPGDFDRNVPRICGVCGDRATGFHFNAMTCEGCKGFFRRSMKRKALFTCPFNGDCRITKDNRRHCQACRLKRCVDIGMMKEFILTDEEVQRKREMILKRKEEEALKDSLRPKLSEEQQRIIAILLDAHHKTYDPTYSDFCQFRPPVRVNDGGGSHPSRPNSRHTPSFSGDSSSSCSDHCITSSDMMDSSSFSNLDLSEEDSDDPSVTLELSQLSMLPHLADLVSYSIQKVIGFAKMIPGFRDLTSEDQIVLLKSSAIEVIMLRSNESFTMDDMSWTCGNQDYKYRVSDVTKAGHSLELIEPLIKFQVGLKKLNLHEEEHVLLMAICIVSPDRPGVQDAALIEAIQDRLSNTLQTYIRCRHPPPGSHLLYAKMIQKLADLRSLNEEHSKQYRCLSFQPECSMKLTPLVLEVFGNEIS
Chain of Aryl hydrocarbon receptor (Homo sapiens) (P35869 whole entry, looked up): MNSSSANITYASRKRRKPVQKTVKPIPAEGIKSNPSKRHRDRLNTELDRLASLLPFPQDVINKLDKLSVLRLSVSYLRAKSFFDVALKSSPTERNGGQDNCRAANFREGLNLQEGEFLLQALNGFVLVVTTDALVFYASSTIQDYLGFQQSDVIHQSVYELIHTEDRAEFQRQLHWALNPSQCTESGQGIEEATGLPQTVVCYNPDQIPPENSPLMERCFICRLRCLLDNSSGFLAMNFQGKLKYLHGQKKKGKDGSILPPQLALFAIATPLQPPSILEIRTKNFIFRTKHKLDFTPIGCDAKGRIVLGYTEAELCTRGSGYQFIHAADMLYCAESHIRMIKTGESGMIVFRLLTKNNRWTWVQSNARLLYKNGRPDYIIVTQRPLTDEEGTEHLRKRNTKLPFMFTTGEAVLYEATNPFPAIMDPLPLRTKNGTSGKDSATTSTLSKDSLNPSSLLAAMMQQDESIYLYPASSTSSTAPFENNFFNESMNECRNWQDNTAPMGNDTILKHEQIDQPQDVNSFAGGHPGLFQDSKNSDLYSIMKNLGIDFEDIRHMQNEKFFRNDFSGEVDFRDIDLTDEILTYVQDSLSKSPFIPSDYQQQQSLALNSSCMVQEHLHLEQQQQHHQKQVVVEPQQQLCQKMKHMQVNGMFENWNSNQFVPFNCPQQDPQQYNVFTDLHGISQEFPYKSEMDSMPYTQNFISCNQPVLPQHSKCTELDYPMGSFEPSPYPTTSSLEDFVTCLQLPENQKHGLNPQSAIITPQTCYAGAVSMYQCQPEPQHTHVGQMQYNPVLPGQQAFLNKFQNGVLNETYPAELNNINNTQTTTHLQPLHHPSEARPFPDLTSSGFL
Chain of Peroxisome proliferator-activated receptor delta (Homo sapiens) (Q03181 whole entry, looked up): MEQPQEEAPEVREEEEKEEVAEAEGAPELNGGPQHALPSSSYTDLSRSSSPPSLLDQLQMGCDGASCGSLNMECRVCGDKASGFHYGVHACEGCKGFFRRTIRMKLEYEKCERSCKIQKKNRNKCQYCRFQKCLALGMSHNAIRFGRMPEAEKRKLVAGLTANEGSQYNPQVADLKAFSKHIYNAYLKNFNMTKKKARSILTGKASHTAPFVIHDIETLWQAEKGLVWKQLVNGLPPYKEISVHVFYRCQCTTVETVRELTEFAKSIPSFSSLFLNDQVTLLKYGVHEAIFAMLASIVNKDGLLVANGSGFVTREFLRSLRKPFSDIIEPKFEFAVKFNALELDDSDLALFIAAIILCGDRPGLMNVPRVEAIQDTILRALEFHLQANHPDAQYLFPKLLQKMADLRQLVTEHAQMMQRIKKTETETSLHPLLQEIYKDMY
Chain of Bile acid receptor (Homo sapiens) (Q96RI1 whole entry, looked up): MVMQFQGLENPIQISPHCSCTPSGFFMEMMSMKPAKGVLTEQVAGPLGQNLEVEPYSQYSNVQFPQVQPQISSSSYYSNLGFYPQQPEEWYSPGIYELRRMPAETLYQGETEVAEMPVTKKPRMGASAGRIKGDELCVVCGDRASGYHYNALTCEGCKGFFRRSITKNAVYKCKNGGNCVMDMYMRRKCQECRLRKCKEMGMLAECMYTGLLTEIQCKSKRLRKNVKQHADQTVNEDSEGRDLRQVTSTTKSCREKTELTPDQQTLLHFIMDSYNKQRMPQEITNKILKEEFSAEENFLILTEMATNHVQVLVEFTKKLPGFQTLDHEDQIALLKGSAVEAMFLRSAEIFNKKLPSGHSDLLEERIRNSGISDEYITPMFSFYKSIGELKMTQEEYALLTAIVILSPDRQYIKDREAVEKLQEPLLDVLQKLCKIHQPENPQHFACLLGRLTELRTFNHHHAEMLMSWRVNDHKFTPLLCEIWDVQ

For the compound `CC(C)=CCC1C(=O)N(c2ccccc2)N(c2ccccc2)C1=O`, the Potency result in experiment [1], in experiment [2], in [4], in [6], in [7] and in experiment [9] was “inactive” each time. In addition, the Potency result in [10], in experiment [11], in experiment [12] and in experiment [13] was “inactive” in each case. Also, the Potency in [3] is 4.22 µM (active); in [5], 1.88 µM (active); in [8], 28.7 µM (active).

For the compound `COc1cc(C(=O)NCCCCCC(=O)O)cc(OC)c1OC`, the Potency result in [1], in experiment [2], in experiment [3], in experiment [4], in experiment [6] and in experiment [7] was “inactive” throughout. In addition, the Potency entry in experiment [8], in experiment [9], in [14], in [15], in experiment [10] and in experiment [11] was “inactive” throughout. Moreover, the Potency entry in experiment [16] and in experiment [13] was “inactive” in each case.

On to `O=C1c2ccccc2C(=O)C1c1ccc(Br)cc1`, for which, in [1], the Potency is 11.9 µM (active). Further, the Potency entry in experiment [2], in [17], in experiment [4], in experiment [6], in experiment [9] and in [15] was “inactive” in each case. Moreover, the Potency entry in experiment [18], in [10], in experiment [11], in experiment [12], in experiment [16] and in experiment [13] was “inactive” in each case.

Take `COC(=O)CCS`: the Potency result in [1], in experiment [2], in experiment [3], in experiment [4], in experiment [5] and in experiment [6] was “inactive” each time. The Potency entry in experiment [7], in experiment [8], in experiment [9], in [14], in [15] and in experiment [18] was “inactive” in each case. The Potency result in [10], in experiment [11], in experiment [12], in experiment [16] and in experiment [13] was “inactive” in each case.

On to `CCC(C)COC(=O)CC(C)C` (configuration not stated), for which the Potency entry in experiment [1], in experiment [2], in experiment [3], in [6], in experiment [7] and in experiment [15] was “inactive” each time. Besides, the Potency entry in [18], in experiment [12], in experiment [16] and in experiment [13] was “inactive” throughout. In experiment [10], the Potency was 24.5 µM (active).

Take `C=CC(C)(CCC=C(C)C)OC(=O)CC(C)C` (configuration not stated): the Potency result in experiment [1], in experiment [2], in experiment [3], in experiment [4], in experiment [6] and in experiment [7] was “inactive” in each case. The Potency result in experiment [8], in experiment [9], in experiment [14], in experiment [15], in experiment [18] and in experiment [10] was “inactive” throughout. The Potency entry in experiment [11], in experiment [12] and in experiment [13] was “inactive” in each case.

As to `C[C@@H](CN(C)C)CN1c2ccccc2Sc2ccccc21`, the Potency result in experiment [1], in experiment [2], in [17], in experiment [6], in experiment [7] and in experiment [8] was “inactive” throughout. Further, the Potency result in [18], in experiment [19], in experiment [12] and in [13] was “inactive” in each case. Besides, the Potency in experiment [9] was 23.7 µM (active); in experiment [15] it was 26.6 µM (active).

Turning to `CN(C)CCN1C(=O)c2ccccc2N(C)c2ccccc21`, the Potency result in experiment [1], in experiment [2], in experiment [3], in [4], in experiment [6] and in experiment [7] was “inactive” throughout. Also, the Potency result in [8], in experiment [14], in experiment [15], in [18], in experiment [20] and in experiment [10] was “inactive” in each case. Further, the Potency entry in experiment [19], in [11], in [12], in experiment [16] and in [13] was “inactive” each time.

In the case of `CC(=O)c1ccc([N+](=O)[O-])cc1`, the Potency result in [1], in [2], in [3], in experiment [4], in [6] and in experiment [7] was “inactive” each time. In addition, the Potency entry in [8], in experiment [9], in experiment [14], in [15], in experiment [18] and in experiment [10] was “inactive” throughout. Also, the Potency entry in [11], in [12], in experiment [16] and in experiment [13] was “inactive” throughout.

With `COc1cc(N)c(Cl)cc1C(=O)NC1CCN(CCCOc2ccc(F)cc2)CC1OC` (configuration not stated), the Potency result in experiment [1], in experiment [2], in experiment [3], in experiment [4], in [5] and in experiment [6] was “inactive” each time. For the same compound, the Potency result in [7], in [8], in experiment [14], in experiment [18] and in experiment [11] was “inactive” in each case.

As to `CC[C@]1(O)C[C@H]2CN(CCc3c([nH]c4ccccc34)[C@@](C(=O)OC)(c3cc4c(cc3OC)N(C=O)[C@H]3[C@@](O)(C(=O)OC)[C@H](OC(C)=O)[C@]5(CC)C=CCN6CC[C@]43[C@@H]65)C2)C1`, the Potency entry in experiment [1], in experiment [2], in experiment [3], in [4], in experiment [7] and in experiment [8] was “inactive” throughout. In addition, the Potency result in [9], in experiment [14], in experiment [15], in [18], in [10] and in experiment [11] was “inactive” throughout.

As for `Cc1cc2c(OCC(CNC(C)(C)C)OC(=O)c3ccccc3)cccc2[nH]1` (configuration not stated), the Potency entry in experiment [1], in experiment [2], in experiment [3], in experiment [4], in experiment [5] and in [6] was “inactive” each time. The Potency entry in experiment [7], in experiment [8], in experiment [9], in experiment [15], in experiment [18] and in [10] was “inactive” throughout. Moreover, the Potency entry in experiment [11], in experiment [12], in experiment [16] and in [13] was “inactive” throughout.
